# Laboratory results published in the supplement of paper PMC9135407.
# “And” between values parts separate entries of the source, which are not always exact repeats. Equal entries are not always repeated. Structures can show the parent of a compound that is named as a salt. The campaign covered roughly 5,800 compounds. About 620 (11%) showed activity. This excerpt belongs to a sample that is enriched for actives. Unmarked numbers belong to inactive results.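 Rule for the calls: active = score above a cut-off or among the top three wells of a plate; in these data no inactive exceeds 0.85.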
# Test system: primary human hepatic stellate cells (donor 1)
# Assay: scaled lipid accumulation score (0 = DMSO-like, 1 = nortriptyline-like); higher = stronger HSC inactivation (lipid re-accumulation), active = hit call of the paper
# Conditions: 48 h
# [1] = library stock concentration: 2 mM
# [2] = library stock concentration: 400 uM
# [3] = library stock concentration: 80 uM
# [4] = library stock concentration: 10 mM
# [5] = library stock concentration: 3.33 mM
# [6] = library stock concentration: 1 mM
smiles,measurement,setting,value
S=C(NCc1ccc2c(c1)OCO2)N1CCN(c2ncnc3c2oc2ccccc23)CC1 [Amuvatinib  (MP-470) (2 mM)],scaled lipid accumulation score,[1],0.074
S=C(NCc1ccc2c(c1)OCO2)N1CCN(c2ncnc3c2oc2ccccc23)CC1 [Amuvatinib  (MP-470) (0.4 mM)],scaled lipid accumulation score,[2],0.042
S=C(NCc1ccc2c(c1)OCO2)N1CCN(c2ncnc3c2oc2ccccc23)CC1,scaled lipid accumulation score,[3],0.069
same,scaled lipid accumulation score,[2],≤ -0.009
same,scaled lipid accumulation score,[1],0.025
same,scaled lipid accumulation score,[4],0.035
S=C(NCc1ccc2c(c1)OCO2)N1CCN(c2ncnc3c2oc2ccccc23)CC1 [Amuvatinib  (MP-470) (10 mM)],scaled lipid accumulation score,[4],0.068
S=C(NCc1ccc2c(c1)OCO2)N1CCN(c2ncnc3c2oc2ccccc23)CC1 [Amuvatinib (MP-470)],scaled lipid accumulation score,[5],0.006
same,scaled lipid accumulation score,[4],≤ 0
O=C(O)[C@H]1NCCC[C@H]1C(=O)O,scaled lipid accumulation score,[4],≤ 0
C[S+]([O-])c1ccc(-c2nc(-c3ccc(F)cc3)c(-c3ccncc3)[nH]2)cc1 (stereo not given),scaled lipid accumulation score,[3],0.004
same,scaled lipid accumulation score,[2],≤ -0.009 and ≤ -0.005
same,scaled lipid accumulation score,[6],≤ 0
same,scaled lipid accumulation score,[1],0.017 and ≤ -0.005
same,scaled lipid accumulation score,[5],≤ 0
same,scaled lipid accumulation score,library stock concentration: 13.2 mM,≤ -0.012
CCCCCC=CC=CC(O)CCCCCCCC(=O)OCC(COC(=O)CCCCCCCC=CC=CC(O)CCCCC)OC(=O)CCCCCCCC=CC=CC(O)CCCCC (stereo not given) [Hydroxy Linoleins],scaled lipid accumulation score,[6],0.061
N#CCNC(=O)c1ccc(-c2ccnc(Nc3ccc(N4CCOCC4)cc3)n2)cc1 [Momelotinib (CYT387) (0.4 mM)],scaled lipid accumulation score,[2],≤ -0.005
N#CCNC(=O)c1ccc(-c2ccnc(Nc3ccc(N4CCOCC4)cc3)n2)cc1 [Momelotinib (CYT387) (10 mM)],scaled lipid accumulation score,[4],0.945 (active)
O=C(Nc1ccc(-c2ccnc(Nc3ccc(N4CCOCC4)cc3)n2)cc1)[C@@H]1CCCN1,scaled lipid accumulation score,[4],1.06 (active)
N#CCNC(=O)c1ccc(-c2ccnc(Nc3ccc(N4CCOCC4)cc3)n2)cc1 [Momelotinib (CYT387) (2 mM)],scaled lipid accumulation score,[1],0.858 (active)
N#CCNC(=O)c1ccc(-c2ccnc(Nc3ccc(N4CCOCC4)cc3)n2)cc1 [listing 1 of 2 here],scaled lipid accumulation score,[5],1.05 (active)
same,scaled lipid accumulation score,[4],0.922 (active)
O=C(Nc1ccc(-c2ccnc(Nc3ccc(N4CCOCC4)cc3)n2)cc1)C1CCCN1 (stereo not given),scaled lipid accumulation score,[3],≤ 0
same,scaled lipid accumulation score,[2],0.007
same,scaled lipid accumulation score,[1],0.036
same,scaled lipid accumulation score,[5],0.063
same,scaled lipid accumulation score,[4],0.662
c1ccc2c(Oc3nc(Nc4ccc(N5CCOCC5)cc4)c4ncn(C5CCCCC5)c4n3)cccc2c1 [Purmorphamine],scaled lipid accumulation score,[6],≤ 0
same,scaled lipid accumulation score,[5],≤ 0
same,scaled lipid accumulation score,[4],0.032
N#CCNC(=O)c1ccc(-c2ccnc(Nc3ccc(N4CCOCC4)cc3)n2)cc1 [listing 2 of 2 here],scaled lipid accumulation score,[3],≤ -0.009
same,scaled lipid accumulation score,[2],0.038
same,scaled lipid accumulation score,[1],≤ -0.009
same,scaled lipid accumulation score,[4],0.768
CC1=C(/C=C/C(=C/C=C/C(C)=C/C(=O)O)c2ccc(C)cc2)C(C)(C)CCC1,scaled lipid accumulation score,[4],≤ -0.001
CCCCCC=CCC=CCC=CCCCCCCC(=O)OC [Dihomo-.gamma.-Linolenic Acid methyl ester],scaled lipid accumulation score,[6],0.037
CC(C)CC(N)=O [Isovaleramide],scaled lipid accumulation score,[5],≤ 0
same,scaled lipid accumulation score,[4],≤ -0.001
CC(C)CC(N)=O,scaled lipid accumulation score,[4],0.291
Cc1ncc2ccccc2c1C#N [4-Cyano-3-methylisoquinoline],scaled lipid accumulation score,[5],≤ 0
"CC(=O)NC1[C@@H](O)OC(CO)[C@@H](O)[C@H]1O[C@H](C)C(=O)O (stereo in doubt) [Muramic acid, N-acetyl]",scaled lipid accumulation score,,≤ 0
CCC(=O)Oc1ccc2c(c1)CC[C@@H]1[C@@H]2CC[C@]2(C)[C@@H](OC(=O)CC)CC[C@@H]12,scaled lipid accumulation score,[4],≤ 0
Brc1c(Br)c(Br)c2n[nH]nc2c1Br [Casein Kinase II Inhibitor I],scaled lipid accumulation score,[5],≤ 0
CCCCOc1cc(C(=O)OCCN(CC)CC)ccc1N [Benoxinate hydrochloride],scaled lipid accumulation score,,0.276
CCCOc1ccc(C(=O)OCCN(CC)CC)cc1N [Proparacaine HCl],scaled lipid accumulation score,[5],≤ 0
same,scaled lipid accumulation score,[4],≤ 0
"CCN(CC)CCOC(=O)c1cc(Cl)c(N)cc1OC [SDZ-205,557 hydrochloride]",scaled lipid accumulation score,[4],0.051
CCN(CC)CCCCCCCCOC(=O)c1cc(OC)c(OC)c(OC)c1.Cl [TMB-8 hydrochloride],scaled lipid accumulation score,[4],1.03 (active)
CCCCOc1cc(C(=O)OCCN(CC)CC)ccc1N [Oxybuprocaine HCl],scaled lipid accumulation score,[5],≤ 0
same,scaled lipid accumulation score,[4],0.338
CCN(CCCCOC(=O)c1ccc(OC)c(OC)c1)C(C)Cc1ccc(OC)cc1 (stereo not given) [Mebeverine hydrochloride],scaled lipid accumulation score,,0.362
same,scaled lipid accumulation score,[4],≤ 0
CCN(CC)CCOC(=O)c1cc(Cl)c(N)cc1OC [SDZ 205-557 hydrochloride],scaled lipid accumulation score,[4],0.003
CCN(CC)CCCCCCCCOC(=O)c1cc(OC)c(OC)c(OC)c1,scaled lipid accumulation score,library stock concentration: 12.6 mM,1.02 (active)
